In the library only some 5.3% were active in any assay of this set; here they are far more common.
15-hLO-2 inh: inhibitors of human 15-lipoxygenase 2 (ALOX15B). purified 15hLO-2, xylenol orange hydroperoxide absorbance. Potency, µM (top dose mostly 57.1 µM), inactives show top-dose activity change, negative = inhibition, hits mostly inhibitors. 110,000 tested, 0.56% active. AID 881; note: potency is the fitted concentration of half-maximal effect; nearly all actives have a fitted effect of over 60% in size
Target sequence (O15296 whole entry, looked up): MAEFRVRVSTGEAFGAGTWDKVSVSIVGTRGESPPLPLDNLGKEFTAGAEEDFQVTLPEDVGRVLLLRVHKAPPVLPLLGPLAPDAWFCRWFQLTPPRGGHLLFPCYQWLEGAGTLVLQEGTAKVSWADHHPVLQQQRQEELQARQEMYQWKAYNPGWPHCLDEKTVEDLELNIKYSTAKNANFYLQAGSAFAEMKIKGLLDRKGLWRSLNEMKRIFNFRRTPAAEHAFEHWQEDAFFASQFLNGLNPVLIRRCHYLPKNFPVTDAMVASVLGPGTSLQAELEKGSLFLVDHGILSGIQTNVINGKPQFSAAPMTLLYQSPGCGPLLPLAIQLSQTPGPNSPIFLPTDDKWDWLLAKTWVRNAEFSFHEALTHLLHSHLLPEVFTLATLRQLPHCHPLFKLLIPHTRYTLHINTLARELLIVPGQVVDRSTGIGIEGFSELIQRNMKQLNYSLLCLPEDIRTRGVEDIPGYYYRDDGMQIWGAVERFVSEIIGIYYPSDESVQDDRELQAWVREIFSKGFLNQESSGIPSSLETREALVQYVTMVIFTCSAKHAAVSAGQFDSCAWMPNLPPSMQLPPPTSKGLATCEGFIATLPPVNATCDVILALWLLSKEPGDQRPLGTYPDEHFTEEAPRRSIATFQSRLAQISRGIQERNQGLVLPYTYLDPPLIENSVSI
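Purified human 15hLO-2 (50 nM) preincubated 15 min with compound, then 45 uM arachidonic acid for 90 min at RT in 25 mM Hepes pH 7.5, 0.01% Triton X-100. Hydroperoxide detected by Fe-xylenol orange; 573/405 nm absorbance ratio.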
IMPase inh: IMPase inhibition in cells; 120,000 tested, under 10 active; inhibition (IP1 accumulation), % at 46.1 µM; CHO-M1 cells, IP1 accumulation, HTRF TR-FRET ratio; active = well fitted curve in the direction sought with a large enough effect in the signal ratio, not every such curve was filed as active; inconclusive = small, poorly fitted or top-dose-only effect, or a change in a side signal; inactive = no such curve, though single readings can be large or run the other way; the % refers to the signal ratio;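 note: cells stimulated with carbachol in lithium chloride buffer; plate controls were DMSO basal wells for no effect and reference inhibitor wells for full effect; higher means more IMPase inhibition seen as more IP1 and lower FRET ratio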
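Elevated IP1 in lysates lowers TR-FRET signal (665/620 ratio and 620 channel reported). Cells were CHO-M1, given carbachol (50 uM as added) plus 50mM LiCl, pH 7.4, 30 min, 37C; compounds titrated up to 46 uM; AC50 by Hill equation.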
ALOX12 inhib: 12-hLO (ALOX12) enzyme inhibition; AID 1452; 150,000 tested, 0.12% active; purified 12-hLO, xylenol orange hydroperoxide absorbance; Potency, µM (top dose mostly 57.1 µM), for the others: top-dose activity change, negative = inhibition, most hits filed as inhibitors; note: potency is the fitted concentration of half-maximal effect; nearly all actives have a fitted effect of over 55% in size
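Lipoxygenase turnover measured by absorbance at 573 and 405 nm after Fe-XO development. Human 12hLO 150 nM, arachidonate 40 uM, pH 7.0 Hepes buffer with detergent; 15 min compound preincubation, 30 min reaction.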
HPGD block: HPGD (human) dehydrogenase inhibition; P15428; purified HPGD, NADH fluorescence kinetic, PGE2 substrate; 150,000 tested, 4.3% active; Potency, µM, for inactives: top-dose activity change, negative = inhibition, hits mostly inhibitors; active = well fitted inhibition curve with a large enough effect, not every such curve was filed as active; inconclusive = small, poorly fitted or top-dose-only effect, or another doubt; inactive = no such curve, though single readings can be large or run the other way; note: potency is the fitted concentration of half-maximal effect
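NADH formation kinetics: reaction with 30 uM PGE2 and 1 mM NAD+ (final), 20 nM enzyme, Tris-HCl pH 8 with Tween 20, after 15 min compound preincubation at room temperature. Fluorescence change, last versus first of five reads.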
IMPase Li cell: IMPase inhibition in cells with lithium potentiation. CHO-M1 cells, IP1 TR-FRET (IP-One), carbachol + lithium. Potency, µM (doses to about 59.4 µM), inactives show top-dose activity, negative = IMPase inhibition, most hits filed as inhibitors. 210,000 tested, 0.35% active. AID 1457;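 note: IP1 builds up when IMPase is blocked and the TR-FRET signal falls; potency is the fitted concentration of half-maximal effect; plate controls were basal vehicle for no effect and high inhibitor control for full effect; nearly all actives have a fitted effect of over 50% in size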
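Test compounds were applied to CHO-M1 cells previously cultured for 16–30 h at 2000 per well. A small lithium amount accompanied them; after 30 min at 37C, IP1 was quantified by TR-FRET.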
PNC assembly inh: perinucleolar compartment assembly inhibition; PC3M PTB-GFP, PNC prevalence imaging, 16 h; stronger effect = lower value; activity change (PNC), negative = inhibition, % at 10 µM; 140,000 tested, 3.1% active; AID 2417;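 active = readout at or below -70, meaning at least 70% loss of cells showing the perinucleolar compartment, a nuclear body marking cancer cells; inconclusive = readout between -30 and a set limit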;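 note: plate controls were DMSO wells for no effect and camptothecin positive control wells for full effect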
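Read-out is percentage of cells bearing a perinucleolar compartment, from automated 20x imaging of fixed, Hoechst-stained PC3M PTB-GFP cells. Cells were seeded 4 h, then exposed 16 h to compound (23 nl of library stock) in duplicate plates.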
* hit, by the source's call; ? = inconclusive; . = no result shown; [ ] = remark or other dose. Unless noted, calls come from the whole dose curve; as a rule, active = well fitted curve in the direction sought with a large enough effect; inconclusive = small, poorly fitted or top-dose-only effect, or another doubt; inactive = no such curve, though single readings can be large; an effect the other way counts as inactive or inconclusive. Unless noted, % is set by controls: 0 for no effect and ±100 for the full control effect.

SMILES | 15-hLO-2 inh | IMPase inh | ALOX12 inhib | HPGD block | IMPase Li cell | PNC assembly inh
CCOc1cc(C=O)ccc1OCCSc1ccc(C)cc1 | 1% | 8 | -3% | 18µM* | 3% | 33
Cc1cccc(Nc2nnc(-c3ccc(C)c(S(=O)(=O)N4CCOCC4)c3)c3ccccc23)c1 | . | -6 | . | . | . | .
CCNc1nc(Oc2ccc(=O)[nH]n2)nc(N2CCOCC2)n1 | 0% | 2 | -5% | 2% | 5%[38.3 µM] | ?
O=C(NN1C(=O)C2C(c3ccccc3)C=CC(c3ccccc3)C2C1=O)c1ccncc1 (stereo not drawn) | . | . | . | . | 6% | .
CN(C)c1ccc(C(=O)OCC(=O)c2cccs2)cc1 | . | . | -3% | -11% | 18% | -113*
CC(=O)c1cnc2n(c1=O)CCS2 | . | . | . | . | -5% | .
Nc1c(-c2ccc(Cl)cc2)cnc2ncnn12 | 13% | 1 | 0% | -13% | 7%[38.3 µM] | -109*
COc1cc(NC(=S)NCc2cccnc2)cc(OC)c1 | . | . | -2% | -13% | 4% | -92*
CC(Sc1nc(-c2ccccc2)cc(C(F)(F)F)n1)C(=O)N1CCCCC1 (stereo not drawn) | 9% | 5 | -2% | 7.1µM* | 6%[38.3 µM] | 64
CN(C)c1ccc(CNC(=O)C2(C)C=CCN2C(=O)c2ccccc2)cc1 (stereo not drawn) | -3% | . | -3% | -17% | 0% | .
Nc1nonc1C(=O)NCCNC(=O)c1ccccc1F | . | -1 | 2% | 4% | -1% | 30
CCN(Cc1ccccc1)S(=O)(=O)c1ccc(C(=O)N2CCN(c3nc4ccccc4s3)CC2)cc1 | . | . | 0% | -19% | 26% | 57
CC(C)CCn1c(Sc2nc3ccccc3o2)nc2c1c(=O)[nH]c(=O)n2C | . | . | -1% | -5% | 9% | -16
CCOC(=O)c1c(C)[nH]c(C)c1C(=O)CN1C(=O)NC(CC(C)C)C1=O (stereo not drawn) | 2% | -3 | -1% | -6% | 1% | -94*
CC(C)C(c1nnnn1Cc1ccc2c(c1)OCO2)N1CCN(C)CC1 (stereo not drawn) | . | -3 | -1% | -10% | 4% | -100*
CCC(Sc1nc(-c2ccccc2)c(C#N)c(=O)[nH]1)C(=O)Nc1cc(C)on1 (stereo not drawn) | -2% | ? | -4% | -8% | 11µM* | ?
Cc1ccc(NS(=O)(=O)c2ccc(OCC(=O)NCc3ccco3)cc2)cc1 | -6% | 3 | -4% | 1% | 9%[38.3 µM] | 25
COc1ccc2sc3ccccc3c(=O)c2c1OC | -10% | ? | -2% | 6.3µM* | -4%[38.3 µM] | -19
CCOC(=O)c1c(NC(=O)CC2SC(N)=NC2=O)sc2c1CCCC2 (stereo not drawn) | 6% | -4 | -2% | -8% | 0%[38.3 µM] | -23
COC(=O)CC1C(C)(C)C(OC(C)=O)C2[C@H](OC(C)=O)[C@]34O[C@]2(O)[C@]1(C)C3CC[C@]1(C)C4=CC(=O)OC1c1ccoc1 (stereo partly drawn) | -4% | . | -4% | -17% | 3% | .
Cc1ccc(N=Nc2c(N)[nH]n3c(=O)cc(-c4ccccc4)nc23)cc1 | -1% | 8 | 3% | -22% | -2%[38.3 µM] | -30
COC(=O)c1sc(Nc2ccccc2)nc1C | 1% | -1 | -6% | 22µM* | 9%[38.3 µM] | -5
CN(C)c1cccc(C(=O)Nc2cc(C(F)(F)F)ccc2-n2cnc3ccccc32)c1 | . | 14 | 5% | -11% | -1% | -30
COc1cccc(-c2nnc3n2N=C(c2cc(OC)ccc2OC)CS3)c1 | -6% | 5 | -4% | 28µM* | 17%[38.3 µM] | -1
CC(C)C[C@@H](CC(=O)N[C@@H](CCCN)CC(=O)N[C@@H]1CCCC[C@H]1C(=O)N[C@H](CC(=O)N[C@@H](CCC(=O)O)CC(=O)O)Cc1ccccc1)NC(=O)[C@@H]1CNCC[C@H]1N | . | . | -2% | -2% | 15% | .
SMILES | 15-hLO-2 inh | IMPase inh | ALOX12 inhib | HPGD block | IMPase Li cell | PNC assembly inh
CCN(CC)CCNC(=O)c1c(O)c2cc(OC)c(OC)cc2[nH]c1=O | . | -2 | 6% | -28% | 2% | -119*
O=C(NC(=S)Nc1cc(-c2nc3ccccc3[nH]2)ccc1Cl)c1ccc2c(c1)OCO2 | . | . | 5% | 20µM* | 5% | -1
O=C(c1ccc2c(c1)C(=O)N(Cc1ccco1)C2=O)N1CCOCC1 | 0% | -9 | 6% | -6% | 2%[38.3 µM] | 25
CC(C)CCn1c(COc2ccccc2)n[nH]c1=S | . | . | . | . | 24% | .
O=c1c2c(nc3nc(COc4ccccc4)[nH]n13)CCC2 | -1% | 6 | 3% | -3% | 12%[38.3 µM] | -110*
Cc1ccccc1C(=O)/C=C1\NC(=O)CS1 | -4% | -2 | -3% | 16µM* | -8%[38.3 µM] | -14
CCOC(=O)C1CCCN(C(=O)c2cnn3c(C(F)F)cc(-c4ccc(C)cc4)nc23)C1 (stereo not drawn) | -7% | 5 | -3% | ? | 16%[38.3 µM] | -107*
CN(C)C(=O)CSc1nc2ccccc2c(=O)[nH]1 | -3% | -6 | 9% | -22% | 16%[38.3 µM] | -11
O=[N+]([O-])c1ccc(N/N=C/c2ccc[nH]2)cc1 | . | . | 6.3µM* | 14µM* | -8% | -97*
Cc1ccnc(SCc2cc(=O)c(OC(=O)c3ccc(S(=O)(=O)N(C)C)cc3)co2)n1 | . | -9 | -4% | -6% | -3% | -109*
N#CCCN1CCN(C(=S)c2ccc(-c3ccc(Cl)cc3)o2)CC1 | ? | 4 | ? | 20µM* | -13%[38.3 µM] | ?
